Out of some 220,000 compounds screened, about 2,000 (0.91%) were called active. Another 2% or so got no clear call; they are omitted. Rule as the data show it: inconclusive = inhibition above about 80% without an active follow-up result; inactive = below that; test concentration not stated here. These entries were drawn from the full list. Measured potencies and affinities stand elsewhere.
Assay: M. tuberculosis H37Rv growth inhibitors, H37Rv strain (AID 1626);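 also: bacteria incubated seven days before Alamar blue readout; 0% = bacteria only wells and 100% = bacteria with antibiotic wells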
Details: stronger effect = higher value, concentration not given here
For `O=C(O)c1ccc(NC(=O)C2C3CCC(C3)C2C(=O)O)cc1` (stereo not given), the inhibition was 0.17% (inactive).
With `Cn1nc(-c2ccccc2)cc1NC(=O)Nc1ccc(C(C)(C)C)cc1` the inhibition was 8.89% (inactive).
For `Cn1ncc(Br)c1NC(=O)Nc1ccc(OC(F)(F)F)cc1`, the inhibition was 5.76% (inactive).
In the case of `COc1ccc(S(=O)(=O)N2CCCC(C(=O)NCc3ccncc3)C2)cc1` (stereo not given), the inhibition is reported as -3.7% (inactive).
With `CN(C)/C=C/C(=O)c1ccc(N2CCN(c3ncc(C(F)(F)F)cc3Cl)CC2)cc1` the inhibition was -11.4% (inactive).
For `CCOC1(OCC)C(c2ccc(N)cc2)C(C#N)(C#N)C1(OCC)OCC` (stereo not given), the inhibition was -7.48% (inactive).
For `CC(C)(C)S(=O)(=O)c1cnc(-c2ccccn2)nc1N`, the inhibition was -8.12% (inactive).
For `O=C(CSc1nnc(-c2cccs2)o1)c1cccs1`, the inhibition was 11.9% (inactive).
For `COc1ccc(-c2nnc(SCC(=O)c3cccs3)o2)cc1`, the inhibition was 12.7% (inactive).
For `O=C(OCC#CCSc1nnc(-c2cccc3ccccc23)o1)c1cccs1`, the inhibition was 60.9% (inactive).
In the case of `OCC#CCSc1nnc(-c2ccncc2)o1`, the inhibition is reported as -1.67% (inactive).
For `O=C(CSc1nnc(-c2ccncc2)o1)c1cccc([N+](=O)[O-])c1`, the inhibition was -6.49% (inactive).
In the case of `COc1ccc(-c2nnc(SCC#CCO)o2)cc1OC`, the inhibition is reported as -8.82% (inactive).
In the case of `O=C(NCCSc1ccccc1)c1ccccc1`, the inhibition is reported as -18.6% (inactive).
With `O=C(c1ccco1)[C@@H]1[C@@H]2C(=O)N(c3ccccc3)C(=O)[C@@H]2C2c3ccccc3C=CN21` (stereo not given in full) the inhibition was -13.4% (inactive).
In the case of `COc1ccc(C)cc1S(=O)(=O)N(CC(=O)Nc1cccc([N+](=O)[O-])c1)c1ccccc1`, the inhibition is reported as 0.46% (inactive).
In the case of `Cc1cc(N2CCN(c3cccc(C)c3C)CC2)nc(-c2ccccc2)n1`, the inhibition is reported as 6.21% (inactive).
In the case of `CC(C)(C)C(=O)Nc1nnc(Cc2ccccc2)s1`, the inhibition is reported as 10.8% (inactive).
With `CCOC(=O)CSc1nc2ccccc2c(=O)n1CC(C)C` the inhibition was 7.35% (inactive).
With `CCOC(=O)C1(CCOc2ccccc2)CCN(Cc2ccc(-n3cccn3)cc2)CC1` the inhibition was 4.73% (inactive).
In the case of `CCOC(=O)C1(CCOc2ccccc2)CCN(Cc2cccc(-n3cccn3)c2)CC1`, the inhibition is reported as -2.65% (inactive).
For `CCc1cc2c(SCC(=O)N(CC)c3c(N)n(Cc4ccccc4)c(=O)[nH]c3=O)ncnc2s1`, the inhibition was 5.81% (inactive).
In the case of `Clc1ccc(-c2csc(N/N=C/c3ccc4c(c3)OCO4)n2)cc1`, the inhibition is reported as 48.7% (inactive).
For `CCNC(=O)Nc1nc2ccccc2s1`, the inhibition was 4.21% (inactive).
With `Cc1cccc(Cl)c1OCCCCn1ccnc1` the inhibition was 3.12% (inactive).
With `Cc1cc(OCCCn2ccnc2)cc(C)c1Cl` the inhibition was 16.8% (inactive).
In the case of `Cc1cc(OCCCCn2ccnc2)cc(C)c1Cl`, the inhibition is reported as 51.5% (inactive).
With `Cc1ccc(OCCCCn2ccnc2)c(Cl)c1` the inhibition was 56.8% (inactive).
In the case of `O=C(CCN1C(=O)c2ccccc2C1=O)Nc1ccc(S(=O)(=O)N2CCOCC2)cc1`, the inhibition is reported as -4.04% (inactive).
In the case of `Cc1cc(C)cc(OCC(O)CN2C(=O)NC(C)(C)C2=O)c1` (stereo not given), the inhibition is reported as -17.8% (inactive).
With `FC(F)(F)c1cccc(NC(=S)N2CCN(c3ccccc3)CC2)c1` the inhibition was -3.11% (inactive).
With `CC(NC(=O)Cn1cc(C(=O)C2CC2)c2ccccc21)c1ccccc1` (stereo not given) the inhibition was 6.54% (inactive).
With `COC(=O)c1cc(C(=O)c2cc(Cl)ccc2O)coc1=N` the inhibition was 3.92% (inactive).
With `CC(C)OC(=O)c1cc(C(=O)c2cc(Br)ccc2O)coc1=N` the inhibition was -3.62% (inactive).
For `Nc1nnc(SCC(=O)c2ccc([N+](=O)[O-])cc2)s1`, the inhibition was -6.55% (inactive).
For `COc1ccc(S(=O)(=O)N(C)c2ccc(C(N)=O)cc2)cc1`, the inhibition was 3% (inactive).
With `O=C(NCc1ccc2c(c1)OCO2)C1CC(=O)N(C2CCCCCCC2)C1` (stereo not given) the inhibition was 5.14% (inactive).
For `Cc1ccc(-c2nnc(-n3ncc(C#N)c3N)c3ccccc23)cc1C`, the inhibition was -8.25% (inactive).
With `COc1ccc2cc(C(=O)C3CCCN(C(=O)/C=C/c4ccccn4)C3)ccc2c1` (stereo not given) the inhibition was 1.13% (inactive).
In the case of `N=c1c2c(-c3ccccc3)c(-c3ccccc3)n(Cc3ccco3)c2ncn1CCO`, the inhibition is reported as 20% (inactive).
For `COc1ccc(C2c3c(ncn(Cc4ccco4)c3=N)Oc3ccc4ccccc4c32)cc1` (stereo not given), the inhibition was 38.6% (inactive).
With `N=c1c2c(-c3ccccc3)c(-c3ccccc3)n(Cc3ccco3)c2ncn1CCCO` the inhibition was 15.2% (inactive).
For `COc1ccc(-c2oc3ncn(CCN4CCOCC4)c(=N)c3c2-c2ccc(OC)cc2)cc1`, the inhibition was -3.67% (inactive).
In the case of `CS(=O)(=O)N(CC(=O)Nc1ccccc1C(=O)N1CCCC1)c1cccc([N+](=O)[O-])c1`, the inhibition is reported as 3.06% (inactive).
For `Cc1csc(Nc2cccc3ccccc23)n1`, the inhibition was 6.85% (inactive).
In the case of `Cc1ccc(C(=O)Nc2ccccc2-c2ccccc2)cc1[N+](=O)[O-]`, the inhibition is reported as 14.5% (inactive).
With `COC(=O)CSc1snnc1-c1ccc(F)cc1` the inhibition was -0.55% (inactive).
With `Cc1nn(Cc2c(Cl)cccc2Cl)c(Cl)c1/C=N/NC(=O)c1cccnc1` the inhibition was -3.52% (inactive).
In the case of `CCc1ccc(NC(=O)C(NS(=O)(=O)c2cccc3nsnc23)c2ccccc2)cc1` (stereo not given), the inhibition is reported as -4.05% (inactive).
For `Cc1cccc(C(=O)Nc2cccc(OC(=O)c3cccc(C)c3)c2)c1`, the inhibition was 11.6% (inactive).
With `Cc1ccc(NC(=O)c2ccccc2)cc1OC(=O)c1ccccc1` the inhibition was 6.17% (inactive).
In the case of `OCCN1CCN(CC(O)COc2ccc(-c3ccccc3)cc2)CC1` (stereo not given), the inhibition is reported as 5.51% (inactive).
With `OCCN1CCN(CC(O)COc2ccc(Cl)cc2)CC1` (stereo not given) the inhibition was 1.07% (inactive).
For `Cc1ccc(CS(=O)(=O)CCC(=O)NCCC2=CCCCC2)cc1`, the inhibition was 7.74% (inactive).
In the case of `CCCCc1n[nH]c(=S)n1Cc1ccccc1`, the inhibition is reported as -1.46% (inactive).
With `COc1cccc2[nH]c3c(N4CCC5(CC4)OCCO5)ncnc3c12` the inhibition was 1.2% (inactive).
For `CC(C)=CCc1cc([C@@H]2COc3c(ccc4c3C=CC(C)(C)O4)C2)c(O)cc1O`, the inhibition was 8.4% (inactive).
With `CC1(C)C=Cc2c(ccc3c2OC[C@@H](c2ccc(O)cc2O)C3)O1` the inhibition was 1.16% (inactive).
With `COc1ccc2nc(NC(=O)c3cc(S(=O)(=O)N4CCOCC4)ccc3C)sc2c1` the inhibition was 14.6% (inactive).
In the case of `O=C(c1cn(-c2ccccc2)nc1-c1ccccc1)N1CCOCC1`, the inhibition is reported as -8.16% (inactive).
In the case of `COc1ccccc1/C=N/NC(=S)NCc1ccco1`, the inhibition is reported as -0.41% (inactive).
For `CCOC(=O)c1ccc2[nH]c3c(c2c1)CCCC3C(=O)OCC` (stereo not given), the inhibition was -4.38% (inactive).
With `CCOC(=O)C1CCCc2c1[nH]c1c(C(=O)O)cccc21` (stereo not given) the inhibition was -6.94% (inactive).
In the case of `CCOc1ccc(S(=O)(=O)N/N=C2/CC(c3ccccc3)Oc3ccccc32)cc1` (stereo not given), the inhibition is reported as -11.9% (inactive).
With `COC(=O)C1C(c2ccccc2)C=CC(c2ccccc2)C1C(=O)O` (stereo not given) the inhibition was 1.24% (inactive).
In the case of `O=C1C(Cl)=C(Nc2ccccc2)C(=O)c2ccccc21`, the inhibition is reported as -1.42% (inactive).
In the case of `O=C1C=C(Nc2ccccc2C(=O)O)c2ccccc2C1=O`, the inhibition is reported as 1.72% (inactive).
In the case of `O=C1C(Nc2ccccc2)=C(NS(=O)(=O)c2ccccc2)C(=O)c2ccccc21`, the inhibition is reported as 8.84% (inactive).
With `O=C1C=C(Nc2ccc(O)cc2)C(=O)c2ccccc21` the inhibition was 5.07% (inactive).
With `Cc1ccc(NC2=C(Cl)C(=O)c3ccccc3C2=O)cc1` the inhibition was -1.97% (inactive).
In the case of `COC1=C(Nc2ccc(C)cc2)C(=O)c2ccccc2C1=O`, the inhibition is reported as 12.8% (inactive).
In the case of `O=C1C(Nc2ccccc2)=C(N2CCCCC2)C(=O)c2ccccc21`, the inhibition is reported as -1.08% (inactive).
For `CCCCNC1=CC(=O)C(=O)c2ccccc21`, the inhibition was 1.34% (inactive).
In the case of `O=C(c1cc(-c2ccc(Cl)cc2)n(-c2ccc(Cl)c(Cl)c2)n1)N1CCOCC1`, the inhibition is reported as -1.31% (inactive).
For `Cc1ccc(OCC(=O)Nc2cccc3nsnc23)c(C)c1`, the inhibition was 7.75% (inactive).
With `COCOc1ccc(C=O)cc1OCOC` the inhibition was -3.9% (inactive).
For `COc1cc(Cl)c(C)cc1NC(=O)c1ccc(S(C)(=O)=O)cc1`, the inhibition was 3.38% (inactive).
In the case of `CCOc1cc(C=O)ccc1OS(=O)(=O)c1ccc(NC(C)=O)cc1`, the inhibition is reported as 5.36% (inactive).
With `COc1ccc(CN2C(=O)c3oc4ccccc4c(=O)c3C2c2ccc(O)c(OC)c2)cc1` (stereo not given) the inhibition was -7.03% (inactive).
With `Cc1onc(-c2cccc(Cl)c2Cl)c1C(=O)O/N=C(\N)c1ccc([N+](=O)[O-])o1` the inhibition was 67% (inactive).
With `O=c1nc(NCc2ccco2)sc2ncccc12` the inhibition was -7.68% (inactive).
With `O=C1c2ccc(Oc3ccc4c(c3)C(=O)N(CCCCO)C4=O)cc2C(=O)N1CCCCO` the inhibition was -9.34% (inactive).
In the case of `Cc1ccc2c(c1)C(=O)N(CCCCO)C2=O`, the inhibition is reported as -0.27% (inactive).
For `COCCNC(=O)c1ccc2c3n(nc2c1)-c1ccc(Cl)cc1CO3`, the inhibition was -12.9% (inactive).
In the case of `CCOC(=O)c1sc(NC(=O)CCN2CCC(C)CC2)c(C(=O)OCC)c1C`, the inhibition is reported as 5.65% (inactive).
For `O=C(COc1ncnc2ccccc12)c1ccc2c(c1)OCCO2`, the inhibition was -5.58% (inactive).
With `O=C(O)[C@H]1CCCC[C@H]1C(=O)Nc1ccc(Nc2ccccc2)cc1` the inhibition was 3.28% (inactive).
In the case of `O=C(O)C1CC=CCC1C(=O)Nc1ccccc1` (stereo not given), the inhibition is reported as -3.59% (inactive).
For `CCCc1cc(=O)n2[nH]c(NCc3ccc(OC)c(OC)c3)nc2n1`, the inhibition was 3.17% (inactive).
For `Cc1ccc(C)c(NC(=O)C(Sc2ncnc3ccccc23)c2ccccc2)c1` (stereo not given), the inhibition was -1.19% (inactive).
In the case of `CC(NC(N)=O)C(=O)Nc1ccc(Cl)c(S(=O)(=O)Nc2ccc(Cl)cc2)c1` (stereo not given), the inhibition is reported as 0.16% (inactive).
With `COc1ccc(NC(=O)c2cccc(OC(F)F)c2)cc1Cl` the inhibition was 0.2% (inactive).
For `CCOc1ccc(NS(=O)(=O)c2cc(NC(=O)c3ccc(C)cc3)ccc2Cl)cc1`, the inhibition was 11.8% (inactive).
In the case of `O=C(Nc1ccc(OC(F)F)c(Cl)c1)c1cccc(OC(F)F)c1`, the inhibition is reported as 10.2% (inactive).
With `CCOC(=O)c1cc(NC(=O)NCc2ccco2)c(C)nc1C` the inhibition was -7.42% (inactive).
